This is an account of results in PubChem BioAssay AID2507 (National Center for Advancing Translational Sciences (NCATS), 2010).

Results filed as inconclusive are left out. Calls of active or inactive are those of the source. The call rests on the fitted dose curve; in most records, active means well fitted inhibition curve with a large enough effect; inconclusive means small, poorly fitted or top-dose-only effect, or effect the other way; inactive means flat fitted curve, though single readings scatter.

The assay in a line: Secondary Assay for General miRNAs Modulators and/or Inhibitors/Activators of miR-21: miR-30 Firefly Luciferase Assay. The note with it: HeLa miR-30 FLuc reporter, luminescence, 48 h; series mostly up to 38.3 µM. From the text:
MLSCN Grant: 1 R21 NS059478-01 Assay Provider: Qihong Huang, The Wistar Institute NCGC Assay Overview: MicroRNAs (miRNAs) are endogenously encoded small (~20-25 nucleotides), nonprotein-coding RNAs that are involved in post-transcriptional repression of target messenger RNAs (mRNAs) (Le and Hannon, 2004). Estimated to be involved in the regulation of 30% of all protein-coding mRNAs (Filipowicz et al., 2008), miRNAs play a significant role in many biological processes including cellular differentiation and tissue development (Ghildiyal and Zamore, 2009). […] Compounds active in the miR-21 FLuc assay were clustered using Leadscope and active chemical series were prioritized based on chemical properties, potential for medicinal chemistry optimization, and SAR. Within each chemical series, representative compounds were re-acquired to test for activity in a secondary assay based on the quality of their CRC, efficacy, and potency. The secondary assay to determine if compounds active in the miR-21 FLuc assay were potentially specific for miR-21 and were not general modulators of the miRNA pathway was another cell-based FLuc reporter gene assay, this time targeting miR-30. Compounds found active in both the miR-21 FLuc and miR-30 FLuc assays are not considered miR-21 specific compounds, and may be general miRNA modulators.
NCGC Assay Protocol Summary: Reagents: HeLa cells stably expressing firefly luciferase (FLuc) under the control of a CMV promoter (upstream) and a miR-30 binding sequence directly downstream of the gene. These cells also stably express miR-30. Control compounds used were compound C3 (provided by collaborator), N6-phenyladenosine (MP Biomedicals, 0215379625), and DMSO. Assay Summary: 6uL of HeLa miR-30-FLuc cells in assay buffer (DMEM, Invitrogen #21063-029; 10% FBS, HyClone #SH30071.03) were dispensed at 1000cells/well (1.7 x 10^5 cells/mL) into Greiner solid-white TC-treated 1536-well plates using a Multidrop Combi (Thermo Fisher Scientific). Plates were incubated for one hour at 37 degree Celsius, 95% humidity, 5% CO2. These assay plates were then treated with 23nL of compound or DMSO using a Kalypsys pin tool, which allows for delivery of a 24-point titration of each compound to the assay plate, with a final compound concentration ranging from approximately 40uM to 5pM. Assay plates were then incubated for 48 hours. After incubation, plates were allowed to come to RT for one hour prior to delivery of 3uL of 3X luciferase detection reagent. After a 15 minute incubation to allow for cell lysis, luciferase activity was measured using a ViewLux CCD imager (PerkinElmer), with an average exposure time of 2-12 seconds. Keywords: NIH Roadmap, MLPCN, MLSMR, qHTS, miR-21, miR-30, microRNA, firefly luciferase, FLuc.
In the case of `Cc1cccc(-n2nnc(-c3nc(-c4cccs4)no3)c2N)c1`, the Potency was 798 nM (active).
